# Reference: PubChem BioAssay (NCI)
# The panel holds about 83,000 compounds, 20% with a hit somewhere; the sample as a whole holds those more often.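 The test compound was applied at a single concentration to cells in 96-well plates for 48 hours, and percent growth was recorded.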 Calls of active or inactive are those of the source.
# Tested on: MDA-MB-435 melanoma
# Experiment: NCI-60 one-dose screen, 48 h (100 = growth as untreated, 0 = no growth, -100 = all killed)
# Conditions: 10 µM unless noted
# Experimental: Growth inhibition of the MDA-MB-435 human Melanoma tumor cell line is measured as a screen for anti-cancer activity. Cells are grown in 96 well plates and exposed to the test compound for 48 hours. Compounds are tested at a single concentration, which is 10^-5 M for most compounds. The reported endpoint is percent growth (GI% or GIPRCNT), where numbers from 0 - 100% represent growth inhibition, and numbers from -100% - 0 represent cell death. For example, a value of 40 represents 60% growth inhibition. A value of 0 means no net growth occurred over the course of the experiment. A value of -40 indicates 40% of cells at the beginning of the experiment died by the end of the experiment. A value of -100 means all cells are dead at the end of the experiment.
# NCI-60 Human Tumor Cell Lines Screen was performed using the standard one-dose NCI protocol, which is described in more detail at https://dtp.cancer.gov/discovery_development/nci-60/default.htm.
# Compounds with GIPRCNT values below 10 were considered active. Activity score was based on GIPRCNT using the following formula: […]
# Score is 0 for GIPRCNT values of 100 or above, 50 for GIPRCNT values of 0, and 100 for GIPRCNT values of -100.
row,SMILES,growth
1,O=C(N/N=C/c1ccc(Cl)cc1)c1ccc(NC(=O)c2ccccn2)cc1,63.8% (inactive)
2,COC(=O)c1nc(-c2ccccc2)oc1S(=O)(=O)N1CCCC(C)C1 (stereo not given),84.5% (inactive)
3,COc1cc2ncnc(Nc3ccc(F)c(Cl)c3)c2cc1OCC(=O)N1CCOCC1,102% (inactive)
4,Cc1oc(-c2ccc(Cl)cc2)nc1C1=NN(C(=O)c2ccncc2)C(c2ccccc2)C1 (stereo not given),95.9% (inactive)
5,COc1ccc(CNc2ccc3nc(NC(=O)CN4CCCCCC4)sc3c2)cc1,94.1% (inactive)
6,COc1ccc(C/C(C)=C(\c2ccc(O)cc2)c2ccc(OCCN3CCCCC3)cc2)cc1,82.1% (inactive)
7,CCCn1c(=S)sc2c(NNC(C)=O)nc(C)nc21,115% (inactive)
8,CCOC(=O)c1c(C)nc2ccccc2c1/C=C/c1ccc(F)cc1,78.7% (inactive)
9,CNC(=O)Nc1ccc(-c2ccc3ncnc(Nc4cccc(Cl)c4)c3c2)cc1,64% (inactive)
10,Cc1c(C(C)(C)O)cn2ncnc(Oc3ccc(NC(=O)Nc4ccc(Cl)c(C(F)(F)F)c4)c(F)c3)c12,58% (inactive)
11,CCCCCc1ccc(S(=O)(=O)Nc2ccc3nc(N)oc3c2)cc1,50.3% (inactive)
12,CC/C(=C(\c1ccc(Cl)cc1)c1ccc(OCCN2CCCCC2)cc1)c1ccc(O)cc1,2.07% (active)
13,O=C1OCC2=C1C(c1ccccc1)c1cc3c(cc1N2CCO)OCCO3 (stereo not given),-32% (active)
14,O=CCCCOCc1ccccc1,107% (inactive)
15,COc1ccc(/C=C2\CN(C(=O)C(Cl)Cl)C/C(=C\c3ccc(OC)c(OC)c3)C2=O)cc1OC,-34.3% (active)
16,O=C(O)CCCCCCCCCCN1C(=O)/C(=C2/C(=O)N(CC(=O)O)c3ccc(Br)cc32)SC1=S,102% (inactive)
17,O=C(O)c1cn(C2CC2)c2cc(N3CCN(C(=O)N4CCOCC4)CC3)c(F)cc2c1=O,105% (inactive)
18,COc1ccc2c(c1)oc1c(C)c3c(c(C)c12)C(=O)N(CCOS(C)(=O)=O)C3=O,94.9% (inactive)
19,Cc1cc2oc(/C=C/c3ccccc3)cc(=O)c2c(C)c1Cl,95.9% (inactive)
20,COC(=O)Cn1c2c(c3c(OC)cccc31)C(=O)c1ccccc1-2,112% (inactive)

row,SMILES,growth
1,COc1cc(/C=C/C(=O)c2cc(OC)c(OC)c(OC)c2)ccc1Oc1nc2c(c(=O)n(C)c(=O)n2C)n1C,-44% (active)
2,COc1cc(Cc2cc(OC)c(O)c(OC)c2)cc(OC)c1O,2.4% (active)
3,COc1cc2c3c(c4c5ccccc5[nH]c4c2c(OC)c1OC)C(=O)N(CCN1CCCCC1)C3=O,33.7% (inactive)
4,O=C(NNc1nc2cc(F)ccc2n2c(CN3CCOCC3)ccc12)c1ccccc1,27.3% (inactive)
5,O=S(=O)(NCCNc1nccc(-c2c(-c3ccc(F)c(O)c3)nc3sccn23)n1)c1ccc(Cl)cc1,3.65% (active)
6,Fc1cc2[nH]ncc2c2c3c(c(-c4cn[nH]c4C(F)(F)F)nc12)CCCC3,26.2% (inactive)
7,CN1C(=O)/C(=C/c2ccc(C(=O)Nc3ncc(Cc4cccc(C(F)(F)F)c4)s3)cc2)SC1=S,-27.2% (active)
8,COc1ccc(C(O)c2cc3c(N)c(C(=O)Nc4cccc5ccccc45)sc3nc2C)cc1 (stereo not given),-17.1% (active)
9,CC1(C)CC[C@]2(CO)CC[C@]3(C)[C@](O)([C@H](O)C[C@@H]4[C@@]5(C)CCCNC(C)(C)[C@@H]5CC[C@]43C)[C@@H]2C1,93.2% (inactive)
10,CCOC(=O)/C=C1\S/C(=N\Nc2cc(=O)[nH]c3ccc(Br)cc23)N(c2ccccc2)C1=O,94.5% (inactive)
11,O=C(Cn1nc(-c2cccc3ccccc23)ccc1=O)NCc1cccc(Cl)c1,45.5% [50 µM] (inactive)
12,COc1ccc(-c2cc(-c3cccnc3)nc3sc4c(N)c(C(C)=O)c(-c5ccccc5)nc4c23)cc1OC,45.7% (inactive)
13,CNCC[C@H](Oc1cccc2ccccc12)c1cccs1,88.5% (inactive)
14,O=C(c1ccc(Br)cc1)C(Br)C(c1ccc(Cl)cc1)C(c1ccccc1)[N+](=O)[O-] (stereo not given),95.9% (inactive)
15,COC(=O)[C@@]1(C)CC[C@]2(C)CC[C@]3(C)C4=CC=C5C(=CC(=O)C(O)=C5C)[C@]4(C)[C@@H](O)C[C@@]3(C)[C@@H]2C1,15.9% (inactive)
16,CCN(CC)CCOc1ccc2ccc(=O)oc2c1,112% (inactive)
17,CCOC(=O)NCCCC(=O)NCCc1ccccc1,109% (inactive)
18,CCOc1ncc([N+](=O)[O-])c(OCC)n1,124% (inactive)
19,O=CN1N=C(c2cccc(Nc3ccnc4cc(Cl)ccc34)c2)CC1c1ccc(Cl)cc1 (stereo not given),-38.3% (active)
20,COc1cc2ncnc(Nc3ccc(S(=O)(=O)Nc4nccs4)cc3)c2cc1OCCCN1CCCC1,99.7% (inactive)
